Measurements published in ChEMBL document CHEMBL3988442, “University of Dundee, Small-Polar-MMV Screening Library” (2021).
In all, about 48,000 compounds went through this assay and about 13,000 (27%) showed an effect of 50% or more. The list shows a part of the results.

tested on: Wolbachia pipientis; assay: Anti-Wolbachia Cell-Based Screen; assay type: functional; set-up: scale not given: in the data most compounds retested in dose-response had high values; settings: 5 µM

Row | Structure (SMILES) | Percent Effect [%]
1 | O=C(O)C(F)(F)F.O=C(c1cocn1)N1C[C@@H]2CN(CC3CC3)CCO[C@@H]2C1 | 1.689
2 | CS(=O)(=O)c1nnc(NC(=O)CCc2cccs2)[nH]1 | 5.426
3 | O=C(c1ccc(S(=O)(=O)NCC(F)F)cc1)N1C[C@H]2CNC[C@H]2C1 | 19.64
4 | Cc1nnc(SCCNC(=O)Cn2cnc3ccccc3c2=O)s1 | -10.12
5 | O=C(O)C(F)(F)F.O=C([C@@H]1C[C@@H]2CCN(Cc3ccoc3)C[C@H]2O1)N1CCCC1 | 103.1
6 | CN(C)C1CCN(C(=O)c2cc(-c3ccn(C)n3)n3ccccc23)CC1.O=C(O)C(F)(F)F | 86.54
7 | C[C@]1(O)CN(CCC(N)=O)CC[C@@H]1Oc1cccc(F)c1 | 109.4
8 | O=C(NC[C@H]1OC[C@@H](NC2COC2)[C@@H]1O)c1ccccc1 | -18.77
9 | O=C(NCC1CC1)C1CSCN1S(=O)(=O)c1cccc(F)c1 (stereo unspecified) | -6.551
10 | CN(Cc1ccc2c(c1)OCCO2)C(=O)Cn1cccnc1=O | 7.904
11 | c1ccc(-c2nc(CCNCc3ccccn3)co2)cc1 | 85.74
12 | NC(=O)c1cc(NC(=O)N2CCCCCC2)ccc1F | -15.41
13 | CC1CCCCN1CCNC(=O)NCc1ccc(C#N)cc1F (stereo unspecified) | 4.831
14 | O=C(O)c1ccccc1-n1cc(CN2CCOC(c3cc[nH]n3)C2)cn1 (stereo unspecified) | 92.78
15 | Cc1cc(C)n(CC(C)NC(=O)C2(c3ccc(F)cc3)CC2)n1 (stereo unspecified) | -1.516
16 | O=C(NC1CC1)[C@H]1C[C@H]2OCC[C@H]2N(CC2CC2)C1.O=C(O)C(F)(F)F | -11.18
17 | COc1cccc(CC(=O)N2CCCC(c3n[nH]c4nccnc34)C2)c1 (stereo unspecified) | 81.22
18 | O=C(CN1C(=O)CCNC1=O)N1CCOC(c2ccc(F)cc2)C1 (stereo unspecified) | 13.31
19 | COc1c(C2CCCN2C(=O)c2cccc(C(N)=O)c2)c(C)nn1C (stereo unspecified) | 8.718
20 | O=C([C@@H]1CCO[C@@H]2CCN(Cc3cccnc3)C[C@H]21)N1CCCCO1 | 13.27
21 | Cc1ccc(F)cc1NC(=O)C1CCCN1C(=O)C(C)C (stereo unspecified) | -3.665

Row | Structure (SMILES) | Percent Effect [%]
22 | CO[C@@H]1CC[C@H]2[C@H]1OCCN2Cc1ccc(F)cc1.O=C(O)C(F)(F)F | 109.6
23 | O=C1CN(c2ccc(CNc3cncc(-n4cccn4)n3)cc2)CCN1 | 17.5
24 | CCOc1ccccc1CCNC(=O)NCC(O)c1ccsc1 (stereo unspecified) | -9.165
25 | Cc1ccc(NC2CCN(C(=O)CCC3CCCO3)CC2)nn1 (stereo unspecified) | -9.533
26 | CNc1ncc(C(=O)N2CCCC(Cc3ccccc3OC)C2)s1 (stereo unspecified) | -5.807
27 | Cc1noc([C@H]2C[C@H]3OCC[C@H]3N(Cc3ccc(F)cc3)C2)n1.O=C(O)C(F)(F)F | 9.305
28 | O=C(Cc1cccc(F)c1)N1CCc2ncnc(N3CCCC3)c2CC1 | -1.475
29 | FC1(F)CCN(Cc2ccccn2)CC12CCN(c1cnccn1)C2.O=C(O)C(F)(F)F.O=C(O)C(F)(F)F.O=C(O)C(F)(F)F (stereo unspecified) | 108
30 | OCC(CO)Nc1ccc2c(Cl)ccc(Cl)c2n1 | 1.659
31 | Cc1ccc(S(=O)(=O)N2CCC(N3CCCCC3)CC2)cc1C | 2.331
32 | CCc1nnc2n1CC(CNCc1ccncc1)CC2 (stereo unspecified) | -8.895
33 | CC(=O)c1cnc(NCCN2CCCC(c3ccccc3)C2)nc1C (stereo unspecified) | 111.1
34 | CCC(NC(=O)c1ccc(OC)nn1)c1nc(C(F)(F)F)cs1 (stereo unspecified) | -7.754
35 | CCc1noc(CN(CC(=O)N2CCCCC2)c2ccc(C)cc2)n1 | 0.4396
36 | Cc1cccc(N(CCC(N)=O)CC(=O)Nc2ccccc2)c1 | 2.508
37 | Cc1nccn1CCC1CCCCN1C(=O)c1ccc2[nH]nnc2c1 (stereo unspecified) | -0.5329
38 | Cl.O=C(Nc1cc(C(F)(F)F)c[nH]c1=O)C1CCCCN1 (stereo unspecified) | 99.37
39 | c1cc(C2CCN(C3CCCCC3)C2)n[nH]1 (stereo unspecified) | 99.9
40 | Cn1ncc2c(N3CCCN(C(=O)c4ccsc4)CC3)ncnc21 | 109.6
41 | CCC(=O)N(CCC(=O)O)Cc1ccc(F)c(F)c1 | 121.4
42 | O=C(CN1CCCC1)N1CCCC(CNS(=O)(=O)Cc2ccccc2)C1 (stereo unspecified) | 16.47

Row | Structure (SMILES) | Percent Effect [%]
43 | CCN1CCc2[nH]cnc2C12CCN(c1ncc(C(=O)O)cc1Cl)CC2 | 3.404
44 | CC(C)CNC(=O)COc1cccc[n+]1[O-] | -1.693
45 | Cn1ccnc1SCCNC1CCN(c2ncccn2)CC1 | 12.3
46 | CS(=O)(=O)N1CCCCC12CCN(C(=O)c1ccccc1)C2 (stereo unspecified) | -1.645
47 | COc1cc2c(cc1OC)S(=O)(=O)N(Cc1cc(C)on1)C2=O | -6.413
48 | Cc1ccc(C(=O)N2C[C@@H]3CN(S(C)(=O)=O)CCO[C@@H]3C2)s1 | -10.28
49 | CN(C(=O)c1ccncc1)c1ccccc1S(C)(=O)=O | 8.968
50 | CCS(=O)(=O)N1CCN(CCn2cccn2)c2nc(C)ccc2C1.O=C(O)C(F)(F)F | 99.61
51 | Cc1ccc(C(=O)NCCS(=O)(=O)Cc2ccccc2)c(C)c1 | 5.407
52 | N[C@H]1CN(CCOc2ccc(F)cc2)C[C@@H]1C1CC1 | -23.63
53 | COc1ncccc1NC(=O)C1CCS(=O)(=O)C1 (stereo unspecified) | 1.624
54 | CCC(C)(C)NC(=O)CN(C)C(c1cccc(F)c1)c1ccccn1 (stereo unspecified) | 3.895
55 | CCOc1ccc(N(CCC#N)C(=O)c2ccc(SC)nc2)cc1 | -11.41
56 | CC(C)CC(=O)N1CCN(Cc2cc(-c3ccncc3)nn2C)CC1 | 111
57 | O=C(CCNC(=O)c1ccoc1)Nc1ccc(F)cc1F | -4.684
58 | COc1ccc(C(C(=O)O)N2CCN(C3CCCC3)CC2)cc1OC (stereo unspecified) | 20.13
59 | CCOc1ccc(NS(=O)(=O)c2cc(C)c(C(=O)O)s2)c(C)c1 | 5.769
60 | NC(=O)c1cccc(C2CCN(c3ncccn3)CC2)n1 | 105.7
61 | CSCC(=O)N1CCN(CC(O)C(C)(C)C)CC1 (stereo unspecified) | -10.26
